The full ranking holds about 35,000 sequences; the median of “fluorescence intensity (a.u.)” is about 10,000, and the highest 2% start at about 52,000. What follows is part of a selection rich in the highest values, with near analogues and random picks from the rest.
These sequences were tested against T1, OsWOX13 (Oryza sativa, UniProt Q5QMM3 1-267) (assay: protein-binding microarray (RPBM); PBS, 2% BSA, 51.3 ng/ul salmon testes DNA, 50 uM zinc acetate, 200 nM TF, 25 C, 1 h; high values mean tight binding). Settings: protein: recombinant; tags: N-terminal polyhistidine and DsRed monomer fusion (pET32a); label: CyDye5-dUTP incorporated in the synthesized complementary strand; 3' TTTTT single-stranded linker to array surface; dsDNA, one strand shown.
T1 sequence: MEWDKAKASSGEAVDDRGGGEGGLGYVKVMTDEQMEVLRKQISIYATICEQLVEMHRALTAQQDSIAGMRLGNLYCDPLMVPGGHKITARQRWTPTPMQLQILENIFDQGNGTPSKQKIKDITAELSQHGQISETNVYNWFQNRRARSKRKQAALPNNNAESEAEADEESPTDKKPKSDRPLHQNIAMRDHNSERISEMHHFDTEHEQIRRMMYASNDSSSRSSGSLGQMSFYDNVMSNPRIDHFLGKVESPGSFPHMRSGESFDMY
Summary of the method: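 Transcription factors were each fused at the N-terminus to a polyhistidine tag plus DsRed and expressed in E. coli BL21-CodonPlus before Ni–NTA purification. Binding to a double-stranded custom Agilent array was carried out with 200 nM protein at 25 °C for 1 h in PBS, 2% BSA, salmon testes DNA and 50 µM zinc acetate. The binding signal is per-feature fluorescence intensity, in arbitrary units, on an Axon 4000B scanner.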
In the case of “TACTACTAATTATATGCCGATTGAGAGTGTTGTAGCGTCACGGAGTCACCTAGTGCAG”, the binding signal is reported as 17700 fluorescence intensity (a.u.).
“TCAAACTTACATAATTTACATGCCATGTTATCCAATATGCCGGAGTCACCTAGTGCAG” was tested, and the binding signal was 11100 fluorescence intensity (a.u.).
For “AGCCACGCAATCAATTAAATAATTAAGATAGGTACACGTGCGGAGTCACCTAGTGCAG”, the binding signal was 26400 fluorescence intensity (a.u.).
With “TGAGCTGATTGATCGTCTGAAGGGTGTCTGATTGTCAAGTCGGAGTCACCTAGTGCAG” the binding signal was 52800 fluorescence intensity (a.u.).
With “AAATTAATTAATACAATATATTCCTGCATGCCCTGTATAACGGAGTCACCTAGTGCAG” the binding signal was 23800 fluorescence intensity (a.u.).
With “ATAATAATTAGTCATAAAGACAAGTGCTTATGCCCACTTACGGAGTCACCTAGTGCAG” the binding signal was 16700 fluorescence intensity (a.u.).
“ATTCATATAATTTGTATCACCTCAATAATAATTGGTATCACGGAGTCACCTAGTGCAG” was tested, and the binding signal was 14700 fluorescence intensity (a.u.).
“AACCCTGATTTCCGTGCTCAACGTTTGACCGTCCGTCTTGCGGAGTCACCTAGTGCAG” was tested, and the binding signal was 4670 fluorescence intensity (a.u.).
In the case of “TAATTTATTAATTTATTATTAGAGTATATATATTTCAAGACGGAGTCACCTAGTGCAG”, the binding signal is reported as 6800 fluorescence intensity (a.u.).
With “AAAGATAATTGAAAAGTAAACTTGTTGACAGACGGAATCCCGGAGTCACCTAGTGCAG” the binding signal was 30400 fluorescence intensity (a.u.).
With “GAGTAATTTTCTACTGGTTTTAATAGTTGAAATAGCTGTTCGGAGTCACCTAGTGCAG” the binding signal was 3780 fluorescence intensity (a.u.).
“GACTTTAATGATGCTGACACCGGCTTAATTAGTATTGCGGCGGAGTCACCTAGTGCAG” was tested, and the binding signal was 8560 fluorescence intensity (a.u.).
With “GAGTTATGATTTGTTACAATAATTGTAACTTATTGTAAAGCGGAGTCACCTAGTGCAG” the binding signal was 27900 fluorescence intensity (a.u.).
With “CAATAATTGAGTGATTTGGCCCAGTCCAGGAACTAGTAAGCGGAGTCACCTAGTGCAG” the binding signal was 56100 fluorescence intensity (a.u.).
For “ATTTGCTAATGACGGATTAATTAGATTTAATAAATTCATCCGGAGTCACCTAGTGCAG”, the binding signal was 39700 fluorescence intensity (a.u.).
For “ACAGATTGAGAGGGAGCTCAGGGAACCAGTCTCACAAAATCGGAGTCACCTAGTGCAG”, the binding signal was 8100 fluorescence intensity (a.u.).
With “GCTGACAGGGACAATCGGATGGAGCAGAATGTCTGAACGTCGGAGTCACCTAGTGCAG” the binding signal was 11000 fluorescence intensity (a.u.).
For “TTGTAAAATTATATTTATTTAAGATGAAGGGAGTACTATCCGGAGTCACCTAGTGCAG”, the binding signal was 4920 fluorescence intensity (a.u.).
In the case of “GCCGCCACCTTCGCCTTTATAAAGCTTACCTTTGCTACCACGGAGTCACCTAGTGCAG”, the binding signal is reported as 64800 fluorescence intensity (a.u.).
In the case of “TAAAACTATTTAATTACCAAACTATTCACGTGATGAGATGCGGAGTCACCTAGTGCAG”, the binding signal is reported as 14900 fluorescence intensity (a.u.).
In the case of “CAAGAACCAATAATTTGCAAACTGTAGGGCACAGTTCGATCGGAGTCACCTAGTGCAG”, the binding signal is reported as 6920 fluorescence intensity (a.u.).
In the case of “ATCATGATTGCATGATTGATTGCACATTTGCATCATTTCCCGGAGTCACCTAGTGCAG”, the binding signal is reported as 63400 fluorescence intensity (a.u.).
“CCAATGATTGATCGATTTCTCTCCATACGCCGTGTGCCAACGGAGTCACCTAGTGCAG” was tested, and the binding signal was 59700 fluorescence intensity (a.u.).
In the case of “GGAAAATGCTCTAATGATTGTTATGGAGTTTATCTGTAATCGGAGTCACCTAGTGCAG”, the binding signal is reported as 5570 fluorescence intensity (a.u.).
“ATTTACCGCAACTGTAATTGAGATGGTTTTGAGATTTCATCGGAGTCACCTAGTGCAG” was tested, and the binding signal was 6850 fluorescence intensity (a.u.).
In the case of “AATTTTGATAGGGTAGAATTGAAAATGTTTATTTGGATTGCGGAGTCACCTAGTGCAG”, the binding signal is reported as 10500 fluorescence intensity (a.u.).
In the case of “TAAGTTTTAATTGAAATTTTGTTCACAAATACTCCAAATCCGGAGTCACCTAGTGCAG”, the binding signal is reported as 11900 fluorescence intensity (a.u.).
“ACATATATAAGTTGATTGATTTGTTATTATAGACGACGAGCGGAGTCACCTAGTGCAG” was tested, and the binding signal was 55400 fluorescence intensity (a.u.).
For “TTACTAGATTTATCATTAAACATACTATCATAATATGCAACGGAGTCACCTAGTGCAG”, the binding signal was 6040 fluorescence intensity (a.u.).
“AGGTGATCATGCAAGGTAGTCAACAGTGTACTGCTAGTTACGGAGTCACCTAGTGCAG” was tested, and the binding signal was 53800 fluorescence intensity (a.u.).
With “ATGAAGAAACTGTTGGTGATTTGACAAGTAGGCTTGGTTCCGGAGTCACCTAGTGCAG” the binding signal was 6530 fluorescence intensity (a.u.).
In the case of “AGTGTGATTGATGCACAAACAAACAGCTCAAGTTGAGGCCCGGAGTCACCTAGTGCAG”, the binding signal is reported as 55400 fluorescence intensity (a.u.).
In the case of “TAGCTAATTCTTAATTAATTATACGCTAATGAATCACTTTCGGAGTCACCTAGTGCAG”, the binding signal is reported as 23900 fluorescence intensity (a.u.).
“TTAAATTGACTATAGTTGATTTGTAGCCTACAATTGGCAGCGGAGTCACCTAGTGCAG” was tested, and the binding signal was 64600 fluorescence intensity (a.u.).
“AATATAAATTAAATTTTATTTGCTAAAATTAATATCATTGCGGAGTCACCTAGTGCAG” was tested, and the binding signal was 15000 fluorescence intensity (a.u.).
With “ATAAAATTTAATATTAAATATGCATTTGAACAGCTATAAACGGAGTCACCTAGTGCAG” the binding signal was 6360 fluorescence intensity (a.u.).
With “TAGATAGATAGAAGATAATAGAAGATAGATAATAGAAGATCGGAGTCACCTAGTGCAG” the binding signal was 10200 fluorescence intensity (a.u.).
In the case of “CGACTGGATTGAAGCATTTTCTGCCTAGCTGTCTGTCTCTCGGAGTCACCTAGTGCAG”, the binding signal is reported as 10100 fluorescence intensity (a.u.).
“TAAACTCCAAGTTGATTATCCAACGAATCGTAGCCTCGAGCGGAGTCACCTAGTGCAG” was tested, and the binding signal was 5690 fluorescence intensity (a.u.).
“TTCGCTTTGATGGACGGCTCAGATCGGCTCCTAATCCATCCGGAGTCACCTAGTGCAG” was tested, and the binding signal was 3310 fluorescence intensity (a.u.).
“AGTTTATGATAATTTAAATTTATATAGTATGTAGAATGGTCGGAGTCACCTAGTGCAG” was tested, and the binding signal was 14400 fluorescence intensity (a.u.).
In the case of “CCCAAATTAATCATCATGTAATAGAATGATATATTCATTGCGGAGTCACCTAGTGCAG”, the binding signal is reported as 49200 fluorescence intensity (a.u.).

From article PMC7819943, “Rice protein-binding microarrays: a tool to detect cis-acting elements near promoter regions in rice”
